Assay in all cases: NCI-60 one-dose screen, 48 h (100 = growth as untreated, 0 = no growth, -100 = all killed)
What all share (details): 10 µM unless noted

Assay [1] deals with HCT-15 colon.
For assay [2], the system named is HT29 colon.
Assay [3] relates to SNB-75 CNS.
The subject of assay [4] is SNB-19 CNS.
Assay [5] relates to U251 CNS.
The test system of assay [6] is PC-3 prostate.
Assay [7] concerns SK-MEL-5 melanoma.
In assay [8] the test system is UACC-62 melanoma.
The subject of assay [9] is SK-MEL-28 melanoma.
The test system of assay [10] is LOX IMVI melanoma.

Compounds without any hit were thinned out: in the full panel of roughly 83,000, 20% have a hit.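 Interpretation: 100, growth as untreated; towards 0, rising growth inhibition; 0, no net growth; 0 to -100, cell death. Compounds scoring below 10 were considered active.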 Unmarked numbers belong to inactive results. The source made the active and inactive calls.

Take `CC(C)NCC(O)COc1ccc(CCOCC2CC2)cc1` (stereo not given): the growth in assay [1] was 107%; in [2], 97.9%; in assay [3], 99.3%; in assay [4], 106%; in assay [5], 99.4%; in [6], 80%. The growth in assay [7] was 95%; in [8], 110%; in assay [9], 118%.

Turning to `COC(=O)[C@@]12CC[C@@H](C)[C@]3(C[C@@H](c4ccoc4)OC3=O)[C@H]1CC[C@@H]1O[C@@]12C`, the growth in assay [1] is 101%; in [2] it was 107%; in assay [3] it was 86%; in [4], 102%; in [5] it was 105%; in assay [6] it was 95.2%. For the same compound, the growth in assay [7] was 98.9%; in assay [8], 95.1%; in assay [10], 99.3%; in assay [9], 103%.

As for `COc1ccc(OC2=C(C#N)C(=N)N3c4ccccc4Sc4ccccc4C3N2)cc1` (stereo not given), the growth was 105% in [1]; 119% in assay [2]; 69% in assay [3]; 97.8% in assay [4]; 105% in assay [5]; 88.9% in [6]. For the same compound, the results for the growth in assay [8], in assay [10] and in assay [9] were 69.6%, 87.4% and 76.4%, respectively.

Consider `COc1cccc(C2CC(=O)Nc3cc4c(cc32)OCO4)c1OC` (stereo not given), for which the growth in assay [1] was 89.4%; in assay [2], 90.6%; in assay [3] it was 76.3%; in assay [4], 101%; in [5], 85.6%; in assay [6] it was 94.2%. For the same compound, the growth in [8] was 96.1%; in assay [10] it was 96.5%; in assay [9] it was 111%.

With `C[C@@H](Oc1cc(-c2cnn(C3CC4(CNC4)C3)c2)cnc1N)c1c(Cl)ccc(F)c1Cl`, the growth in assay [1] was 35.4%; in assay [2], -11.9% (active); in [3], 25.1%; in assay [4], 96.7%; in [5], 61.8%; in assay [6] it was 24.7%. Also, the values for the growth in assay [8], in assay [10] and in assay [9] were 53%, 11.5% and 58.9%, respectively.

`Cc1ccc2c(c1)c(Sc1ccc(C(=O)NO)cc1)c1n2CN(C)CC1`: the growth in [1] was 58.7%; in assay [2], 25.6%; in assay [3], 17.8%; in [4] it was 31%; in [5] it was 2.16% (active); in assay [6], -3.93% (active). Besides, the growth is -1.71% (active) in assay [8], -33.1% (active) in [10] and 7.31% (active) in assay [9].

With `Cc1nn(CC(=O)O)c2c1C(=O)CC(C)(C)C2`, the growth is 102% in [1]; 108% in [2]; 86.8% in assay [3]; 103% in assay [4]; 119% in assay [5]; 102% in assay [6]. Besides, the growth in assay [8] was 91%; in [10], 107%; in assay [9], 105%.

For `COc1cc(C2CC(=O)Nc3c2ccc2ccccc32)cc(Br)c1OC` (stereo not given), the growth in assay [1] is 27.9%; in assay [2], -6.29% (active); in assay [3], -18.6% (active); in [4] it was 39%; in assay [5], 18.6%; in assay [6] it was 15.2%. The growth in assay [8] is 12.1%; in assay [10] it was 25.1%; in assay [9], 43.6%.

As to `O=C1CC(c2ccsc2)c2snc(-c3ccc(Cl)cc3)c2N1` (stereo not given), the growth in [1] was 21.9%; in assay [2], 3.6% (active); in [3], -6.98% (active); in [4], 64.4%; in assay [5], 27.7%; in [6], 24%. Besides, the growth in [8] was 30.8%; in assay [10], 51.8%; in [9], 45.4%.

Take `O=C1C(N2CCOCC2)=Cc2cccc3cccc1c23`: the growth in assay [1] is 92.6%; in [2], 92.4%; in [3] it was 86.9%; in assay [4], 92.4%; in assay [5] it was 92.8%; in assay [6], 95.4%. Besides, the growth in assay [8] was 91.2%; in [10] it was 101%; in assay [9], 97.5%.

Take `Nc1nc(-c2ccnc(Cl)c2)nn1-c1nc2ccccc2s1`: the growth is 101% in assay [1]; 112% in assay [2]; 103% in assay [3]; 98.9% in [4]; 107% in assay [5]; 102% in assay [6]. The growth in assay [8] is 97%; in [10], 102%; in assay [9] it was 104%.

Regarding `Cn1c2ccccc2c2nn(Cc3ccccc3)c(=O)nc21`, the growth was 94.6% in assay [1]; 112% in assay [2]; 77% in assay [3]; 106% in [4]; 106% in [5]; 99.4% in [6]. The growth in assay [8] was 108%; in [10], 102%; in [9] it was 126%.

With `COc1ccc(Nc2[nH]n(C3=Nc4ccccc4Sc4ccccc43)c(=O)c2C#N)cc1`, the growth was 49.3% in assay [1]; 68.7% in assay [2]; 67.3% in assay [3]; 73.5% in assay [4]; 67% in assay [5]; 41.4% in [6]. Also, the figures for the growth in assay [8] and in assay [10] were 32.8% and 54.6%, respectively.

In the case of `COc1cc2nc(N3CCC[C@H](NC4=CC(=O)c5ccccc5C4=O)C3)nc(N)c2cc1OC`, the growth in [1] was -63.5% (active); in assay [2] it was -69.1% (active); in [3], -83.5% (active); in assay [4] it was -74.7% (active); in assay [5] it was -90.2% (active); in assay [6] it was 54.5%. Also, the results for the growth in [8], in assay [10] and in assay [9] were -87.9% (active), -82.9% (active) and -85.2% (active), respectively.

For `COc1cccc(C2C3=C(COC3=O)N(CCO)c3cc4c(cc32)CCC4)c1` (stereo not given), the growth in [1] is 2.3% (active); in assay [2] it was -28.2% (active); in assay [3] it was -19.2% (active); in assay [4], 11.3%; in [5], 2.42% (active); in assay [6] it was 23.5%. Further, the growth in assay [8] was 8.14% (active); in assay [10], 14.8%; in [9] it was 46.8%.
